Screening data deposited in PubChem by several laboratories.
UBC13 polyUb = UBC13 polyubiquitin chain formation inhibitors, primary screen, biochemical, TR-FRET, uHTS; inhibition, % at 20 µM; 0.47% of 330,000 active; AID 485273, 2010; Ubiquitin-conjugating enzyme E2 N (Homo sapiens), P61088; in the data active = inhibition above about 45%, passing the limit was not always enough
Target sequence (P61088 whole entry, looked up): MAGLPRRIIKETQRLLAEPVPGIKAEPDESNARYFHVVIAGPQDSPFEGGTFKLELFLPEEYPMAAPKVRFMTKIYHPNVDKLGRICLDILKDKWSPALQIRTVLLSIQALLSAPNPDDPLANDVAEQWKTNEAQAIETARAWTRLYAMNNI
sPLA2-III inh = human group III sPLA2 inhibitors, primary screen, biochemical, QFRET, BODIPY PC-A2 liposome substrate | Group 3 secretory phospholipase A2 (Homo sapiens), Q9NZ20 | inhibition, % at 12.2 µM | QFRET BODIPY PC-A2 liposome hydrolysis, fluorescence | 0.56% of 370,000 active;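 active = inhibition above mean plus 3 SD of compounds lying within the high and low control bounds, cut at about 19% in these data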
UBC9 SUMO inh = inhibitors of in vitro SUMOylation cascade, primary screen, biochemical, HTRF, uHTS. HTRF SUMOylation assay, SAE1/SAE2 + UBC9. inhibition, % at 35 µM. SUMO-conjugating enzyme UBC9 (Homo sapiens), P63279. 0.36% of 290,000 active; in the data active = inhibition above about 50%, passing the limit was not always enough
Target sequence (P63279 whole entry, looked up): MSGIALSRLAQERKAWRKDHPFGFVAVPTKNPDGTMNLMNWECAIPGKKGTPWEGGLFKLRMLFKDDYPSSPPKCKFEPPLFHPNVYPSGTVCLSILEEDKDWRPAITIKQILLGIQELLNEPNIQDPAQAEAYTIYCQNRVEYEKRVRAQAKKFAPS
NR3A LBD binder = binders of NR3A ligand-binding domain, primary screen, biophysical, differential scanning fluorimetry, uHTS. Glutamate receptor ionotropic, NMDA 3A (GRIN3A) ligand-binding domain. NR3A LBD differential scanning fluorimetry, Tm shift; 0% = protein alone, 100% = glycine-bound protein. Tm shift relative to glycine control, % at 25 µM. 2.5% of 340,000 active. AID 1259313, 2017;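 active = melting temperature shift of at least 10% of the positive control shift, at one fixed dose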
sPLA2 confirm = human group III sPLA2 inhibitors, confirmation, biochemical, QFRET, triplicate; shares compounds with sPLA2-III inh; recombinant hGIII-sPLA2, BODIPY PC-A2 QFRET fluorescence; inhibition, % at 12.2 µM; 34% of 2,000 active;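 active = mean inhibition across triplicates above the hit cutoff set in the earlier primary screen, cut at about 19% in these data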
535nm interf = 535nm fluorescence optical interference, confirmation, artefact control for HGIII-sPLA2 inhibitor project, biochemical, QFRET; inhibition, % at 12.2 µM; BODIPY FL product fluorescence interference; 8.5% of 2,000 active; shares compounds with sPLA2-III inh;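 active = average inhibition above the solvent-only control mean plus 3 SD, cut at about 6% in these data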
Each line names hits and unclear results; the compound was inactive in the other large screens (follow-up assays come after a bar, where shown). Rows were chosen to be rich in hits. Some 3.3% of all compounds tested hit in one or more screens of this group.

CCOC(=O)[C@H]1[C@H]2COc3cc(OC)ccc3[C@@H]2N2C(=O)c3cc(F)c(F)cc3NC(=O)[C@@]12C	sPLA2-III inh 25 (no result: UBC9 SUMO inh) | sPLA2 confirm 20 | 535nm interf inactive
O=C(Nc1ccc(N2CCN(C(=O)c3cccs3)CC2)cc1)c1ccc(Br)o1	none (no result: UBC9 SUMO inh)
C=CC[n+]1c(-c2ccccc2)csc1NC(C)(C)C	sPLA2-III inh 19.5 | sPLA2 confirm 21.2 | 535nm interf inactive
CCC(=O)NC(c1ccco1)c1cc(Br)c2cccnc2c1O (stereo not given)	sPLA2-III inh 23.4 (no result: UBC13 polyUb, UBC9 SUMO inh, NR3A LBD binder) | sPLA2 confirm inactive | 535nm interf inactive
COc1ccc(C(=O)COC(=O)CNC(=O)c2cc(OC)cc(OC)c2)cc1	none
CCCCN(CC)S(=O)(=O)c1ccc(C(=O)N=c2sc3cc(NC(C)=O)ccc3n2C)cc1	sPLA2-III inh 20.2 | sPLA2 confirm inactive | 535nm interf inactive
CS(=O)(=O)N1CCN(c2nc3ccc(Cl)cc3s2)CC1	sPLA2-III inh 23 | sPLA2 confirm inactive | 535nm interf inactive
CCOC(=O)[C@@]12CCCC=C1N(CCc1ccc(Cl)cc1)C(=O)[C@H]2CC(=O)N1CCN(C(=O)c2ccco2)CC1	none (no result: UBC13 polyUb, UBC9 SUMO inh, NR3A LBD binder)
COc1ccc(NC(=S)NCCCN2CCOCC2)cc1	sPLA2-III inh 22.5 | sPLA2 confirm inactive | 535nm interf inactive
O=C(NC1CCCCN(Cc2cccc(F)c2)C1=O)c1ccc2ccccc2c1 (stereo not given)	none (no result: UBC13 polyUb, UBC9 SUMO inh, NR3A LBD binder)
COc1ccc(C(=O)NC(=S)Nc2ccc(N3CCN(C(C)=O)CC3)cc2)cc1[N+](=O)[O-]	sPLA2-III inh 21 | sPLA2 confirm inactive | 535nm interf inactive
N/C(=N\OC(=O)COc1ccc(Br)cc1)c1ccncc1	sPLA2-III inh 20.2 | sPLA2 confirm inactive | 535nm interf inactive
C=C(C)Cn1c(SCC(=O)N/N=C(\C)c2ccc(Br)cc2)nnc1-c1ccc(Br)cc1	none (no result: UBC13 polyUb, UBC9 SUMO inh, NR3A LBD binder)
C/C(=N\NC(=S)NC(C)C)c1ccc(Cl)c([N+](=O)[O-])c1	sPLA2-III inh 19.9 | sPLA2 confirm 19.3 | 535nm interf inactive
C/C(=N\NC(=S)NC(C)C)c1ccccc1	none
COc1ccc(Oc2ccc(N/C=C3\CCCC3=O)cc2)cc1	none
O=C(NCc1ccncc1)c1ccc(NS(=O)(=O)c2ccc(F)cc2)cc1	none (no result: UBC9 SUMO inh)
COC[C@@H]1CCCN1c1cccc2c1S(=O)(=O)N1CC[C@H](C1)O2	none (no result: UBC13 polyUb, UBC9 SUMO inh, NR3A LBD binder)
N/C(=N\OC(=O)COc1ccc([N+](=O)[O-])cc1)c1ccncc1	none
CC(C)CNC(=O)OCc1cn(Cc2cccc(C(F)(F)F)c2)nn1	none (no result: UBC13 polyUb, UBC9 SUMO inh, NR3A LBD binder)
S=c1[nH]nc(-c2ccco2)n1/N=C/c1cccs1	sPLA2-III inh 20 | sPLA2 confirm 23 | 535nm interf inactive
O=C(/C=C/c1ccco1)NC(=S)NNC(=O)c1ccco1	sPLA2-III inh 30.6 | sPLA2 confirm inactive | 535nm interf inactive
C/C(=N\NC(=S)NC(C)C)c1cccc([N+](=O)[O-])c1	sPLA2-III inh 19.7 | sPLA2 confirm 22.2 | 535nm interf inactive
COC(=O)c1ccc(NC(=S)NC(=O)c2cccnc2)cc1	sPLA2-III inh 21.3 | sPLA2 confirm inactive | 535nm interf inactive
COc1cc(OC)cc(C(=O)N2CCCc3ccccc32)c1	sPLA2-III inh 19.5 | sPLA2 confirm inactive | 535nm interf inactive
N#Cc1cc(Oc2ccccc2)c(-n2nnc3ccccc32)cc1C#N	none
C=CCN1C(=O)[C@@H](CC(=O)N2CCN(C(=O)c3ccco3)CC2)[C@]2(C(=O)OCC)CCCCC/C=C/12	none (no result: UBC13 polyUb, UBC9 SUMO inh, NR3A LBD binder)
Cc1ccc(NC(=O)c2sc3nc4c(c(-c5ccco5)c3c2N)CCC4)cc1	none
Cn1c(SCC2CCCCC2)nnc1-c1ccco1	none (no result: UBC13 polyUb, UBC9 SUMO inh, NR3A LBD binder)
CSc1cccc(NC(N)=S)c1	sPLA2-III inh 19.7 | sPLA2 confirm inactive | 535nm interf inactive
